FLuc modulator – inhibits or activates purified firefly luciferase, miR-21 counter-screen; P08659; purified FLuc, Km substrates, luminescence inhibition; Potency, µM (highest dose often 57.5 µM), for inactives: top-dose activity change, negative = inhibition, hits mostly inhibitors; 360,000 tested, 6.9% active;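 further: plate controls were vehicle for no effect and reference inhibitor for full effect; nearly all actives have a fitted effect of over 55% in size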
Target sequence (P08659 whole entry, looked up): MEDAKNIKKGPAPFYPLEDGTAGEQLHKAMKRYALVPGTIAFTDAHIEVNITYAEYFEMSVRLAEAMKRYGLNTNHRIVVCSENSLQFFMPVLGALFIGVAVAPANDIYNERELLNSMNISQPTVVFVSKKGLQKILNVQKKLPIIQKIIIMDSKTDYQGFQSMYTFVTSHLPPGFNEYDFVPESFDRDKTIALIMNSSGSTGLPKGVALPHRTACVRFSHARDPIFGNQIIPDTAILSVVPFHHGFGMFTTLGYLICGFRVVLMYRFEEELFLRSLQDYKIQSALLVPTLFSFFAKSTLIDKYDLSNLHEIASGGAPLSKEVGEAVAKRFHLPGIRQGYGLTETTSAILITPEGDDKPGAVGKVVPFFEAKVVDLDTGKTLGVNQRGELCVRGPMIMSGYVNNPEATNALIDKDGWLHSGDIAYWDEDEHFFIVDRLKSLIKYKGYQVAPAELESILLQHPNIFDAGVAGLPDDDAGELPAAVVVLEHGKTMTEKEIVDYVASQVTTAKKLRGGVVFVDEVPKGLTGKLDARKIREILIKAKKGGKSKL
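Purified P. pyralis luciferase, 10 nM final, with Km-level 10 uM D-luciferin and 10 uM ATP in 50 mM Tris acetate pH 7.5, 10 mM Mg acetate, 0.01% Tween-20, 0.05% BSA; 6-point qHTS titration about 60 µM downward; luminescence read.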
Luc counter – counter-screen: inhibitors of Kinase-Glo firefly luciferase; Potency, µM (highest dose often 38.3 µM), without a hit: at the top dose activity change, negative = inhibition, hits mostly inhibitors; Kinase-Glo luciferase, ATP luminescence, 8 min; AID 1379; 200,000 tested, 0.28% active; Q27757; further: on the % scale 0 is the no-effect control and ±100 the full control effect; nearly all actives have a fitted effect of over 60% in size
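Compounds were added to a substrate mix at pH 7.2 (50 mM imidazole, 10 uM ATP, within the enzyme's linear range), followed by Kinase-Glo detection reagent; luminescence was measured after 8 minutes at ambient temperature.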
ELG1 genotox – genotoxicity induction in ELG1-luciferase HEK293T cells; HEK293T ELG1-luciferase reporter, luminescence, 16 h; Potency, µM (series often up to 46 µM), without a hit: top-dose activity change, positive = activation, most hits filed as activators; 330,000 tested, 1.3% active; further: % of control where 0% means no effect; nearly all actives have a fitted effect of over 60% in size
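16 hr compound incubation (37 °C, 5% CO2) of HEK293T cells carrying luciferase-tagged ELG1; luciferase then measured by ONE-Glo luminescence after 30 min at RT.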
Rab9 prom act – activators of Rab9 promoter. Huh7 Rab9 promoter-luciferase reporter, luminescence, 24 h. Potency, µM (top dose mostly 9.22 µM), for inactives: at the highest dose activation, negative = inhibition, usual class: activators. 320,000 tested, 2.8% active. AID 485297; further: % of control where 0% means no effect; nearly all actives have a fitted effect of over 60% in size
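Steps: seed 1500 Huh7 Rab9-luc cells per well, rest 2 h at 37 °C; add compound in DMSO; incubate 24 h; add luciferase reagent, 10 min ambient; read luminescence.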
NPC1 promoter act – activators of NPC1 promoter. Huh7 NPC1 promoter luciferase reporter, 24 h. Potency, µM (series often up to 9.22 µM), for the others: top-dose activation, actives largely listed as activators. 320,000 tested, 2.4% active; further: % of control where 0% means no effect; nearly all actives have a fitted effect of over 60% in size
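Stable NPC1-promoter luciferase Huh7 line; cpd (DMSO) 24 h, 37 °C, 5% CO2; Amplite luciferase reagent 10 min RT; luminescence readout. qHTS format.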
SMN2 splice enh – increases expression of the SMN2 splice variant; HEK293 SMN2-luciferase splicing reporter, luminescence, 30-36 h; Potency, µM (titrated, usually from 46.1 µM), for inactives: at the highest dose activity change, positive = activation, actives largely listed as activators; 210,000 tested, 2.8% active; AID 1458; further: % of control where 0% means no effect; nearly all actives have a fitted effect of over 55% in size
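HEK293 cells carry an SMN2 minigene-luciferase reporter in which exon 7 inclusion puts luciferase in frame. Cells were seeded at 2000 cells/well, attached for 10-12 hours, then exposed to compounds for 30-36 hours at 37C before ONE-Glo luminescence.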
Starred values were filed as active, the others as inactive; ? = inconclusive; nt = no result given. Sampled rows, rich in hits. Any-hit rate of the full collection: about 7.3%. The call rests on the fitted dose curve; in most records, active means well fitted curve in the direction sought with a large enough effect; inconclusive means small, poorly fitted or top-dose-only effect, or another doubt; inactive means no such curve, though single readings can be large; an effect the other way counts as inactive or inconclusive. Potency means the concentration at half of the fitted maximal effect.

SMILES	FLuc modulator	Luc counter	ELG1 genotox	Rab9 prom act	NPC1 promoter act	SMN2 splice enh
O=C(NC1CC1)c1ccc(-c2nc3ccccc3s2)s1	0.151µM*	?	0.259µM*	0.316µM*	0.398µM*	0.501µM*
COCCn1c(C)cc(/C=C2\NC(=S)N(C)C2=O)c1C	?	4.4%	?	0.2%	13.6%	11.2µM*
COc1ccc(/C=C2\SC(=O)N(CC(=O)N(C)C3CCS(=O)(=O)C3)C2=O)cc1 (stereo not drawn)	?	nt	6.9%	12.9%	12.0%	nt
O=C(NC(=S)Nc1ccc(CN2CCOCC2)cc1)c1cc2ccccc2o1	-2.2%	0.6%	14.6%	18.9%	5.5%	6.5%
CC(C)(C)C(=O)Nc1ccc(C(=O)Nc2cccnc2)cc1	21.3µM*	-0.2%	20.6µM*	3.98µM*	?	?
COC(=O)c1cc(/C=C/c2ccccc2)on1	?	-1.1%	0.4%	-5.6%	-0.1%	3.8%
CC(=O)NC(CCCCNC(=S)NC1CCCCC1)C(=O)O (stereo not drawn)	-0.2%	-1.5%	1.1%	-9.4%	-6.2%	-10.2%
Cc1ccc(-c2nc3n(n2)Cc2ccccc2-3)cc1	0.301µM*	?	?	3.16µM*	3.55µM*	1.26µM*
Cc1ccc2c(c1)C(c1ccc(F)cc1)N(C(=O)c1cccc(C(F)(F)F)c1)CC(=O)N2 (stereo not drawn)	-5.2%	nt	nt	nt	nt	-13.5%
O=C(CNC(=O)c1ccccc1)NCCCSc1ccccc1	nt	nt	2.1%	nt	nt	nt
COc1ccc(C(C[N+](=O)[O-])C2(c3ccc(OC)c(OC)c3)C(=O)c3ccccc3C2=O)cc1 (stereo not drawn)	6.01µM*	-4.3%	-13.4%	?	28.4%	25.1µM*
COc1ccc(-c2ccc(SCC(=O)N3CC(=O)Nc4ccccc43)nn2)cc1	3.01µM*	nt	2.5%	28.1%	25.1%	nt
COc1ccc2c(c1OC)C(=O)OC2N1C(=O)CC[C@H]1C(=O)Nc1ccc(F)cc1F (stereo partly drawn)	0.1%	nt	-3.5%	0.0%	-2.1%	nt
COc1ccc(OCc2cc(C(=O)NC(C)Cc3cnccn3)no2)c(Cl)c1 (stereo not drawn)	19µM*	nt	?	?	?	nt
N#CCCCSc1nnc(CSc2nc3ccccc3s2)n1-c1ccccc1	4.1%	11.3%	-10.7%	3.8%	1.0%	-23.8%
O=C(N/N=C/c1ccccn1)c1cc(-c2ccc3ccccc3c2)n[nH]1	7.57µM*	-3.2%	-4.0%	-3.6%	-2.3%	3.9%
Cc1ccnc(NC(=O)CCNC(=O)c2ccc(Cl)cc2)c1	1.0%	nt	10.7%	-2.6%	3.7%	nt
CC(C)(C)NCCOc1ccc2ccccc2c1	-0.7%	-2.5%	0.0%	-3.4%	-2.1%	-3.8%
CCCN1C(=O)/C(=C2\SC(N3CCCCC3)=NC2=O)c2ccccc21	2.13µM*	-10.8%	10.3%	2.82µM*	1.26µM*	19.5%
Cc1cc(C)n2nc(-c3cccnc3)nc2n1	-12.3%	-4.0%	2.5%	1.9%	0.5%	-5.7%
Cc1ccc2nc(Cc3ccc(N)cc3)oc2c1	13.5µM*	1.1%	11.6µM*	3.16µM*	3.55µM*	?
Cn1c(=N)n(CC(=O)c2ccc(F)cc2)c2ccccc21	1.35µM*	nt	?	0.891µM*	?	nt
CCOc1ccc(N2CC(NC(=O)c3cccs3)CC2=O)cc1 (stereo not drawn)	-3.1%	nt	nt	nt	nt	nt
COc1cc2c(cc1NC(=O)COc1ccc(Cl)cc1Br)oc1ccccc12	-1.9%	nt	nt	nt	nt	3.3%
COc1cc2c(cc1OC)/C(=C/c1ccc(Cl)cc1)C(=O)OC2	3.7%	2.1%	2.5%	-4.7%	-4.6%	-17.1%
SMILES	FLuc modulator	Luc counter	ELG1 genotox	Rab9 prom act	NPC1 promoter act	SMN2 splice enh
CSc1ccc(-c2ccco2)nn1	?	-24.2%	?	3.16µM*	?	nt
CCC(=O)Nc1sc(C(=O)Nc2ccccc2OC)c(C)c1C(=O)OC	-10.4%	1.0%	3.0%	-2.7%	17.8%	12.4%
Cc1ccccc1C1=NC(c2ccc(F)cc2F)ON1 (stereo not drawn)	23.9µM*	-6.6%	11.2µM*	24.0%	1.0%	35.1%
Cn1c2ccccc2c(=O)c2ccc(F)cc21	-5.9%	nt	15.9%	4.3%	-0.7%	nt
CCOc1ccc(NC(=O)Nc2cccnc2)cc1	7.57µM*	nt	?	3.55µM*	?	nt
COc1ccc(N/N=C(\C#N)C(=N)N2CCOCC2)cc1	?	-2.0%	18.3µM*	24.0%	20.2%	15.3%
CCc1nn2c(-c3ccco3)ccnc2c1-c1ccccc1	?	nt	nt	nt	nt	12.4%
Cc1nc(-c2ccc(NC(=O)C3CC3)cc2)cs1	10.7µM*	nt	20.6µM*	2.82µM*	2.51µM*	nt
O=C(Nc1ccc(F)cc1)c1cccnc1NCCc1ccccc1	?	2.0%	0.4%	-1.6%	-4.5%	-4.9%
CC(C)(C)c1ccc(OCCOCCn2cnc3ccccc3c2=O)cc1	?	-0.6%	-5.7%	18.2%	-3.9%	-10.4%
COc1cccc(/C=C2\CCC(C3CCCC3)C2=O)c1OC (stereo not drawn)	1.07µM*	nt	?	3.98µM*	2.82µM*	nt
COc1ccc(CC(=O)c2ccc(OC)c(OC)c2)cc1	-17.3%	0.9%	12.9%	-0.9%	-2.5%	-8.2%
CCOC(=O)CNC(=O)COc1coc(CN2CCN(c3ccccc3)CC2)cc1=O	-1.1%	nt	1.7%	5.1%	2.8%	nt
CC(C)CCNC(=O)NC(=O)CSc1nnc(-c2ccccc2Br)o1	-12.5%	-3.0%	0.1%	6.7%	-2.6%	-15.9%
Cc1ccc(-n2nc3c(c2NC(=O)C(C)(C)C)CSC3)c(C)c1	15.4%	nt	2.5%	-19.7%	2.7%	nt
CCOC(=O)CNC(=O)c1ccc(Cl)s1	-10.9%	-0.2%	-2.0%	-1.5%	-5.3%	-7.0%
CCC(=O)c1ccc(CCCCCC(=O)O)s1	9.53µM*	-2.0%	12.1%	3.8%	12.8%	nt
COc1ccc(NC(=O)c2ccccc2O)c(OC)c1	9.53µM*	-5.3%	11.2µM*	3.16µM*	?	?
Cc1ccc(NC(=O)Cc2nnc(SCC(=O)Nc3ccccc3)n2C)cc1	19µM*	0.7%	0.0%	-5.7%	1.4%	4.8%
Cc1ccc(S(=O)(=O)N(CC(=O)N2CCN(c3ccccc3F)CC2)C2CCCCC2)cc1	4.7%	-3.5%	-3.0%	12.0%	-0.3%	-13.2%
Cc1ccc(C)c(N2CCN(C(=O)CCn3c(=S)[nH]c4cc5c(cc4c3=O)OCO5)CC2)c1	1.4%	-0.2%	-1.1%	-1.7%	0.1%	-19.1%
COc1ccc(C(=O)N=c2sc3c(C)ccc(OC)c3n2C)cc1OC	2.69µM*	nt	-2.7%	1.78µM*	1.58µM*	nt
